The values below come from PubChem BioAssay (NCATS).

Records with an inconclusive call do not appear. The source made the active and inactive calls. Calls come from the whole dose curve; as a rule, active = well fitted cell-killing curve with a large enough effect; inconclusive = small, poorly fitted or top-dose-only effect, or effect the other way; inactive = no such curve, though single readings can be large or run the other way.

Assay [1] is described as follows: Quantitative High-Throughput drug screen in 47 multiple myeloma cell lines against the NCATS MIPE library collection: Delta47_JCRB cell viability assay (AID 1918925; note: nearly all actives have a fitted effect of over 45% in size). The method, boiled down: (§1)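 Myeloma cells (500 per well) were exposed to MIPE 4.0 compounds by pin transfer and incubated 48 hours at 37C, 5% CO2. Viability was read as ATP by CellTiter-Glo luminescence, normalised to DMSO (100%) and media-only (0%) wells.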

Assay [2] in a line: Quantitative High-Throughput drug screen in 47 multiple myeloma cell lines against the NCATS MIPE library collection: EJM_DSMZ cell viability assay (AID 1918926; note: nearly all actives have a fitted effect of over 30% in size). Summed up: as §1
The nature of assay [3]: Quantitative High-Throughput drug screen in 47 multiple myeloma cell lines against the NCATS MIPE library collection: AMO1_DSMZ cell viability assay (AID 1918927; note: nearly all actives have a fitted effect of over 30% in size). The method, boiled down: as §1
A short description of assay [4]: Quantitative High-Throughput drug screen in 47 multiple myeloma cell lines against the NCATS MIPE library collection: ARP1_JJKsccF8 cell viability assay (AID 1918928; note: nearly all actives have a fitted effect of over 40% in size). Summed up:
(§2)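 ATP readout (CellTiter-Glo), 48 h drug incubation, 37 °C/5% CO2, 500 cells per well; normalisation to DMSO (100%) and media-only (0%) controls.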

Assay [5] in a line: Quantitative High-Throughput drug screen in 47 multiple myeloma cell lines against the NCATS MIPE library collection: KMM1_JCRB cell viability assay (AID 1918960). Note: nearly all actives have a fitted effect of over 30% in size. The method, boiled down:
as §2

Assay [6] can be described thus: Quantitative High-Throughput drug screen in 47 multiple myeloma cell lines against the NCATS MIPE library collection: ARD_JJKsccE7 cell viability assay (AID 1918929). The method, boiled down:
as §1

Assay [7] can be described thus: Quantitative High-Throughput drug screen in 47 multiple myeloma cell lines against the NCATS MIPE library collection: Karpas417_ECACC cell viability assay (AID 1918961). As to conditions: Karpas417 myeloma viability, CellTiter-Glo ATP luminescence, 48 h; viability (% of DMSO): at 45.8 µM (top of the series). The method, boiled down: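 qHTS of the MIPE 4.0 collection: 500 myeloma cells/well, 48 h drug exposure at 37C in 5% CO2, then CellTiter-Glo for 5 min at room temperature before luminescence reading.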
In general terms: Cellular ATP, detected with luciferase, serves as a proxy for viable cell number.

A short description of assay [8]: Quantitative High-Throughput drug screen in 47 multiple myeloma cell lines against the NCATS MIPE library collection: FR4_PLB cell viability assay (AID 1918924; note: nearly all actives have a fitted effect of over 35% in size). Summed up:
(§3)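 Inhibition of cell viability is measured here. Each line was plated at 500 cells per well, treated with MIPE 4.0 drugs, kept 48 hours at 37C, then assayed for ATP content by CellTiter-Glo luminescence.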

A short description of assay [9]: Quantitative High-Throughput drug screen in 47 multiple myeloma cell lines against the NCATS MIPE library collection: Karpas620_DSMZ cell viability assay (AID 1918959). Note: nearly all actives have a fitted effect of over 30% in size. The method, boiled down:
as §3
Potency is the fitted concentration of half-maximal effect.

In the case of `O=C(NC[C@H](O)CO)c1ccncc1Nc1ccc(I)cc1F`, the Potency is 11.8 µM (active) in [1]; 18.7 µM (active) in assay [2]; 5.26 µM (active) in assay [3]; 2.96 µM (active) in assay [4]; 6.62 µM (active) in assay [5].

With `CC1=C(CC(=O)O)c2cc(F)ccc2C1=Cc1ccc(S(C)=O)cc1` (stereo not given), the Potency is 3.72 µM (active) in [1]; 0.59 µM (active) in assay [2]; 4.18 µM (active) in [3]; 11.8 µM (active) in assay [6]; 20.9 µM (active) in assay [5]; 14.8 µM (active) in [7].

Consider `O=C(O)Cc1cccc(OCCCN(Cc2cccc(C(F)(F)F)c2Cl)CC(c2ccccc2)c2ccccc2)c1`, for which the Potency result in assay [8], in assay [3], in [6] and in assay [5] was “inactive” throughout.

For the compound `FC(F)(F)c1ccc(C=Cc2nc(COc3ccc(CCCCn4ccnn4)cc3)co2)cc1`, the figures for the Potency in [8], in assay [3] and in [6] were 0.0662 µM (active), 0.0105 µM (active) and 0.001 µM (active), respectively.

As to `C[C@@H]1CC=CC=CC=CC=C[C@@H](O[C@@H]2O[C@H](C)[C@@H](O)[C@H](N)[C@H]2O)C[C@@H]2O[C@](O)(C[C@@H](O)C[C@@H]3O[C@@H]3C=CC(=O)O1)C[C@H](O)[C@@H]2C(=O)O`, the figures for the Potency in assay [1] and in assay [4] were 11.8 µM (active) and 4.18 µM (active), respectively. For the same compound, the Potency result in assay [2], in assay [3], in assay [6], in assay [9] and in assay [5] was “inactive” each time.

As for `CC1(COc2ccc3c(c2)ncn3-c2ccc3cccc(N4CCC(N)CC4)c3n2)COC1`, the Potency was 1.48 µM (active) in [8], 5.9 µM (active) in [6] and 1.18 µM (active) in assay [7].

With `CC(C)(C)c1nc(-c2cccc(NS(=O)(=O)c3c(F)cccc3F)c2F)c(-c2ccnc(N)n2)s1`, the Potency in [1] was 3.32 µM (active); in [2], 20.9 µM (active); in assay [3], 3.72 µM (active); in [6], 18.7 µM (active); in assay [5], 3.32 µM (active); in assay [7], 5.9 µM (active).

For `CCC(=O)NCC[C@@H]1CCc2ccc3c(c21)CCO3`, the Potency result in assay [1], in assay [2], in assay [3], in assay [6], in [9] and in [5] was “inactive” each time.

For the compound `CCN1CCC(n2cc(CNc3cc(Cl)c4ncc(C#N)c(Nc5ccc(F)c(Cl)c5)c4c3)nn2)CC1`, the Potency was 14.8 µM (active) in assay [1]; 10.5 µM (active) in assay [2]; 6.62 µM (active) in [3]; 5.9 µM (active) in assay [6]; 5.9 µM (active) in assay [9]. Also, the Potency result in [5] is “inactive”.

As to `CN(C)CCCNC(=O)c1ccc(-c2cc(O)c3ncccc3c2)cc1`, the Potency in assay [8], in [9] and in [5] was 20.9 µM (active) in each case.

Consider `CN(C)c1nc(Cc2ccc(NC(=O)c3ccc(C(F)(F)F)cc3)cc2)nc(N(C)C)c1CC(=O)O`, for which the Potency entry in assay [1], in assay [2], in [3], in assay [4], in assay [6] and in assay [9] was “inactive” in each case. In addition, the Potency result in [5] was “inactive”.

Regarding `CC(C)Oc1cc(Nc2nc(N[C@@H](C)c3ccc(F)cn3)ncc2Cl)[nH]n1`, the Potency was 8.33 µM (active) in assay [1]; 20.9 µM (active) in [2]; 18.7 µM (active) in [3]; 14.8 µM (active) in assay [6]; 16.6 µM (active) in assay [5]; 2.64 µM (active) in assay [7].

Take `C=C1[C@H](n2cnc3c(=O)[nH]c(N)nc32)C[C@H](O)[C@H]1CO`: the Potency is 3.32 µM (active) in assay [1], 18.7 µM (active) in assay [3], 9.35 µM (active) in assay [6] and 18.7 µM (active) in assay [5]. Moreover, in assay [2], the Potency entry is “inactive”.

Take `Cc1ccc2c(c1)c1c(n2CCc2ccc(C)nc2)CCN(C)C1`: the Potency result in [1], in assay [2], in [3], in assay [6], in [9] and in assay [5] was “inactive” each time. For the same compound, the Potency result in assay [7] is “inactive”.

Take `Cc1c(-c2cccc3c(CCCOc4cccc5ccccc45)c(C(=O)O)n(Cc4cccnc4)c23)c(COc2ccc(N3CCN([S+](=O)([O-])N(C)C)CC3)cc2)nn1C`: the Potency in assay [1] and in assay [2] was 14.8 µM (active) each time. Besides, the Potency result in [3], in assay [6], in [9], in [5] and in assay [7] was “inactive” throughout.

In the case of `CNC(=O)[C@H](Cc1ccccc1)NC(=O)[C@H](CC(C)C)[C@H](CSc1cccs1)C(=O)NO`, in assay [1], the Potency was 18.7 µM (active).

As for `OC(c1cc(C(F)(F)F)nc2c(C(F)(F)F)cccc12)C1CCCCN1` (stereo not given), the Potency was 26.4 µM (active) in assay [1], 18.7 µM (active) in assay [2], 18.7 µM (active) in [3] and 20.9 µM (active) in assay [5].

Consider `CN1N=C(N)c2cn([C@@H]3O[C@H](COP(=O)(O)O)[C@@H](O)[C@@H]3O)c3ncnc1c23`, for which the figures for the Potency in [2], in assay [3] and in assay [4] were 7.43 µM (active), 0.0935 µM (active) and 0.469 µM (active), respectively.

Turning to `Oc1ccc(C=Cc2cc(O)cc(O)c2)cc1`, the Potency result in assay [2], in [3], in assay [6], in assay [9] and in assay [5] was “inactive” in each case. In addition, the Potency in assay [4] is 13.2 µM (active).
